As usually defined, the AC50 is the concentration giving half of the maximal activity seen.

The source of these data is PubChem BioAssay (EPA / NIEHS).

Calls of active or inactive are those of the source. How the source made its calls: active means hit-call score of the fitted dose curve at least 0.9, where 1 is the maximum; inactive means score below 0.9.

Read-out in the experiment: growth arrest and DNA damage 45 (GADD45A), GADD45A (gene 1647)
Put plainly: LTEA_HepaRG_GADD45A: Life Technologies and Expression Analysis (LTEA) Assay for growth arrest and DNA damage 45 (GADD45A) using HepaRG (AID 2283458). Conditions: mRNA level, 48 h; actives raise or lower the signal. As for the experimental part: LTEA_HepaRG is a cell based, multiplexed-readout assay that uses HepaRG, a human liver cell line, with measurements taken at 48 hours after chemical dosing on a 96-well plate.LTEA_HepaRG_GADD45A is one of 102 assay component(s) measured in the LTEA HepaRG cell culture assay. It is a marker of Oxidative Stress.Data from the assay component LTEA_HepaRG_GADD45A was analyzed into 1 endpoint. This assay endpoint, LTEA_HepaRG_GADD45A, was analyzed with bidirectional fitting relative to DMSO as the negative control and baseline of activity. Using a type of inducible reporter, measures of mRNA induction for gain or loss-of-signal activity can be used to understand regulation of transcription factor activity. To generalize the intended target to other relatable targets, this assay endpoint is annotated to the cell cycle intended target family, where the subfamily is Oxidative Stress.
A total of 1060 chemcials from the ToxCast library were tested in eight-point concentration-response experiments. Cell culture and cytotoxicity assays were conducted at Thermo Fisher Scientific's Custom Services facility (Madison, WI). A single lot of human HepaRG cells (Thermo Fisher Scientific, Frederick, MD) was used for the cell culture experiments. 96-well format collagen type I coated plates of human HepaRG cells were prepared using established methods. Briefly, cryopreserved HepaRG cells were thawed, plated at a density of approximately 100,000 cells/well in HepaRG Thaw, Plate, and General Purpose media (HPRG770, Thermo Fisher Scientific), and incubated for 48 hours. 0.5% DMSO was selected as vehicle control to balance the requisite need of DMSO in HepaRG cultures to maintain differentiation (for example, baseline metabolism, proportions of hepatocytes vs. cholangiocytes), while enabling further hepatic receptor pathway activation (for example, PXR and CAR) in response to chemical exposure. 48 hours after plating, the culture medium was replaced with HepaRG Serum-Free Incudtion Media. Cells were exposed to each test chemical in duplicate and maintained in CO2 incubators for another 48 hours. Chemical plates were thawed to room temperature and 200x concentrations of treatment groups were prepared. 8-point conentration-reponse curves were made with the highest exposure at 100 uM, followed by half-log dilutions, all in 0.5% DMSO. Each test plate contained variouse controls, induction positive controls (1mM phenobarbital), cytotoxicity positive controls ([…] aflatoxin B1), vehicle controls (0.5% DMSO), and total lysis controls (0.5% DMSO). Cell morphology images were taken using an Essen IncuCyte FLR automated microscope, with six 96-well plates imaged in about 24 minutes. Images were captured and exported and JPEG files. Spent culture media was transfered to black-well plates for the LDH assay, and remaining media was sorted at -80 C for later use. Cells were treated with RLT buffer and frozen until shipped for gene expression analysis. Total RNA was isolated from the cell suspension in 75 uL of Buffer RLT (Qiagen, Germantown, MD 20874) by Quintiles/Expression Analysis (Durham, NC) using a custom isolation procedure. Total RNA from each plate well was transferred to a preamplification plate. Fluidigm's 96.96 Dynamic ArrayTM (Fluidigm, Amsterdam, the Netherlands) technology was used for gene expression analyses by quantitative reverse transcription polymerase chain reaction (qRT-PCR, performed by Quintiles/Expression Analysis, Durham, NC)89. Standard TaqManTM Assays (Applied Biosystems/ThermoFisher Scientific, Foster City, CA) were used to assess the expression of 93 genes selected based on their selectivity and sensitivity to important hepatic receptors known to be modulated by environmental chemicals; importance in human hepatocyte functionality; and hepatotoxicity. […]
In the case of `CCCCOC(=O)CCCCCCCCC(=O)OCCCC`, the result was inactive.
Turning to `CCCCCCCCCCCCCCCC`, the outcome was inactive.
For `Oc1ccc2ccccc2c1N=Nc1ccccc1`, the molecule was classed as inactive.
Consider `O=C(O)CCCCC(=O)O`, for which the outcome was inactive.
For the molecule `CCc1c(C(=O)NN2CCCCC2)nn(-c2ccc(Cl)cc2Cl)c1-c1ccc(Br)cc1`, the half-maximal activity concentration (AC50) was 82.1 µM (active).
`CC(CO)OC(C)CO` (stereo not given) (tested in a mixture with another compound): the molecule was classed as inactive.
As to `Clc1cc(Cl)c(Cl)cc1Cl`, the outcome was inactive.
Regarding `CN1CCCC1=O`, the molecule was called inactive.
Still for that read-out and setting: the entry for `Cc1nc(-c2ccc3c(c2)CCN(CCC2CCC(NC(=O)/C=C/c4ccc(F)cc4)CC2)CC3)no1` (stereo not given) is “inactive”; for `CCCCCCC(=O)OCC` it is “inactive”.
As for `Cc1ccc(C(C)C)c(O)c1`, the call was inactive.
Still for that read-out and setting: as for `Cc1c(C(=O)O)c(O)cc2c1C(=O)c1c(O)c([C@@H]3O[C@H](CO)[C@@H](O)[C@H](O)[C@H]3O)c(O)c(O)c1C2=O`, the entry is “inactive”; as for `Cc1ccc(C)c(O)c1C`, “inactive”; as for `COc1ccc(C)cc1N`, “inactive”.
The same measure, in the same setting: the entry for `Cc1ccc(Cl)cc1` is “inactive”; for `CC(=O)Oc1ccccc1C(=O)O` it is “inactive”; for `C=CCc1ccc(O)c(OC)c1` it is “inactive”.
For the molecule `COCCOCCOC`, the half-maximal activity concentration (AC50) was 0.998 µM (active).
Regarding `CCCCCCCCCCO`, the result was inactive.
On to `CC=Cc1ccc(O)c(OC)c1`, for which the molecule was classed as inactive.
On to `CCCCCC(=O)O`, for which the outcome was inactive.
Still for that read-out and setting: the entry for `CCOc1ccc2c(c1)C(C)=CC(C)(C)N2` is “inactive”; for `COc1cc(S(=O)(=O)O)c(C)cc1N=Nc1c(O)ccc2cc(S(=O)(=O)O)ccc12` it is “inactive”.
Same read-out and setting: the entry for `O=c1c(O)c(-c2ccc(O)c(O)c2)oc2cc(O)cc(O)c12` is “inactive”; for `C[Si]1(C)O[Si](C)(C)O[Si](C)(C)O[Si](C)(C)O1` it is “inactive”.
On to `Cc1cccc(Nc2cc(Cl)nc(SCC(=O)O)n2)c1C`, for which the outcome was inactive.
On the same count and under the same terms, as for `CCOC(=O)C(C)(C)Oc1ccc(Cl)cc1`, the entry is “inactive”; as for `Cc1cc(=O)[nH]c(=S)[nH]1`, “inactive”.
On the same count and under the same terms, as for `Cc1nc(C)nc(N2C[C@@H](C)N(c3ccnc([C@@H](C)O)n3)[C@@H](C)C2)n1`, the entry is “inactive”.
On the same count and under the same terms, as for `O=[N+]([O-])C(CO)(CO)CO`, the entry is “inactive”.
As to `CCCCCCCCCCCCCO`, the call was inactive.
Still for that read-out and setting: the entry for `C=CCOC(=O)c1ccccc1C(=O)OCC=C` is “inactive”.
In the case of `Cc1ccc2ncccc2c1`, the outcome was inactive.
The same measure, in the same setting: the entry for `C1CCC(SSC2CCCCC2)CC1` is “inactive”; for `Cc1cccc([N+](=O)[O-])c1C` it is “inactive”; for `O=C(O)Cc1ccccc1Nc1c(Cl)cccc1Cl` it is “inactive”.
The same measure, in the same setting: as for `NCCO`, the entry is “inactive”; as for `CCCCc1ccc2c(n1)[C@@H](c1ccc(OC)cc1C[C@H](C)C(=O)O)[C@H](C(=O)O)[C@H]2c1ccc2c(c1)OCO2`, “inactive”; as for `Nc1ccc(S(=O)(=O)c2ccc(N)cc2)cc1`, “inactive”.
Turning to `Nc1ccccc1N`, the AC50 is 50 µM (active).
